The record followed here is PubChem BioAssay (EPA / NIEHS).

Read-out in assay [1]: Thyroid Hormone Responsive (THRSP), THRSP (gene 7069)
Briefly: LTEA_HepaRG_THRSP: Life Technologies and Expression Analysis (LTEA) Assay for Thyroid Hormone Responsive (THRSP) using HepaRG (AID 2283536; active = hit-call score of the fitted dose curve at least 0.9, where 1 is the maximum; inactive = score below 0.9). To be noted: mRNA level, 48 h; actives raise or lower the signal. Summed up: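 mRNA induction or loss relative to 0.5% DMSO vehicle was fitted bidirectionally across an eight-point curve whose highest exposure was 100 uM. Human HepaRG liver cells received chemicals in duplicate over 48 h before RNA extraction.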

Read-out in assay [2]: UDP glucuronosyltransferase (UGT1A1), UGT1A1 (gene 54658)
As to the kind of experiment: LTEA_HepaRG_UGT1A1: Life Technologies and Expression Analysis (LTEA) Assay for UDP glucuronosyltransferase (UGT1A1) using HepaRG (AID 2283538; active = hit-call score of the fitted dose curve at least 0.9, where 1 is the maximum; inactive = score below 0.9). The note with it: mRNA level, 48 h; actives raise or lower the signal. Summed up: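 Readout is UGT1A1 transcript level by qRT-PCR, normalized to three housekeeping genes, after 48 h chemical treatment of HepaRG cells. Concentrations ran from 100 uM down in half-log steps with 0.5% DMSO, and gain or loss relative to DMSO was fitted.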

Read-out in assay [3]: UDP glucuronosyltransferase (UGT1A6), UGT1A6 (gene 54578)
Briefly: LTEA_HepaRG_UGT1A6: Life Technologies and Expression Analysis (LTEA) Assay for UDP glucuronosyltransferase (UGT1A6) using HepaRG (AID 2283539; active = hit-call score of the fitted dose curve at least 0.9, where 1 is the maximum; inactive = score below 0.9). The note with it: mRNA level, 48 h; actives raise or lower the signal. Summed up: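 Endpoint is UGT1A6 transcript induction or loss in a human liver cell line, quantified by TaqMan qRT-PCR 48 h after dosing. Concentrations ran from 100 uM downward in half-log steps in 0.5% DMSO; activity was fitted in both directions versus vehicle.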

Read-out in assay [4]: X-box binding protein 1 (XBP1), XBP1 (gene 7494)
As to the kind of experiment: LTEA_HepaRG_XBP1: Life Technologies and Expression Analysis (LTEA) Assay for X-box binding protein 1 (XBP1) using HepaRG (AID 2283540; active = hit-call score of the fitted dose curve at least 0.9, where 1 is the maximum; inactive = score below 0.9). The note with it: mRNA level, 48 h; actives raise or lower the signal. Summed up:
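Human HepaRG monolayers receive test chemical for 48 h across an eight-point half-log series starting at 100 uM. XBP1 mRNA gain or loss is scored against DMSO by qRT-PCR.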

The nature of assay [5]: LTEA_HepaRG_LDH_cytotoxicity: Cytotoxicity Assessment in the Life Technologies and Expression Analysis (LTEA) Assay (AID 2283563).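 As to AC50: LDH activity released into spent culture medium as a marker of cell death.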 Summed up:
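Human HepaRG hepatic cells are treated with test chemicals for 48 h at up to 100 uM in 0.5% DMSO. Cytotoxicity is scored from medium LDH against the vehicle control.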

Assay [6] in a line: ATG_XTT_Cytotoxicity: Cytotoxicity Assessment in the Attagene TRANS-FACTORIAL HepG2 Assay (AID 2283584). Summed up: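 Transfect HepG2 with GAL4-UAS reporter units, dose compound, incubate 24 h, then measure viable cell number by XTT. Fit concentration response against DMSO baseline.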
Assay [7] can be described thus: Tanguay_ZF_120hpf_MORT_legacy: (Legacy) Oregon State University Tanguay Lab 120 Hour Post-fertilization zebrafish Assay for Mortality (AID 2283633). Summed up: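 Mortality endpoint from a multiplexed whole-embryo zebrafish screen. Dechorionated wild-type embryos received compound at 6 hpf and remained under static exposure at 28C until 120 hpf, with death noted as a present/absent call.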

Assay [8] in a line: Tanguay_ZF_120hpf_YSE_legacy: (Legacy) Oregon State University Tanguay Lab 120 Hour Post-fertilization zebrafish Assay for Yolk Sac Edema (AID 2283634). Summed up:
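Readout: presence or absence of yolk sac edema at 120 hpf, fitted upward against DMSO controls. Exposure ran statically from 6 hpf in dechorionated embryos kept at 28C.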

Assay [9] in a line: Tanguay_ZF_120hpf_EYE_legacy: (Legacy) Oregon State University Tanguay Lab 120 Hour Post-fertilization zebrafish Assay for Eye Malformation (AID 2283636). Summed up: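 Read-out is binary presence or absence of eye malformation, scored by brightfield microscopy at 120 hpf. Single larvae were exposed from 6 hpf in embryo medium containing 0.64% DMSO, with DMSO as baseline.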
Assay [10] can be described thus: Tanguay_ZF_120hpf_SNOU_legacy: (Legacy) Oregon State University Tanguay Lab 120 Hour Post-fertilization zebrafish Assay for Snout Malformation (AID 2283637). Summed up: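 Snout malformation read as a yes/no call on brightfield images of 120 hpf larvae (Tropical 5D strain). Static exposure began at 6 hpf on dechorionated embryos in 0.64% DMSO, with gain of signal analysed versus DMSO controls.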

Assay [11] is described as follows: Tanguay_ZF_120hpf_AXIS_legacy: (Legacy) Oregon State University Tanguay Lab 120 Hour Post-fertilization zebrafish Assay for Body Axis Malformation (AID 2283635). Summed up: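 Static 6–120 hpf chemical exposure of dechorionated wild-type 5D zebrafish, one per well at 28C; morphology endpoint scored binary at 120 hpf relative to DMSO control.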
A short description of assay [12]: TOX21_p53_BLA_p2_viability: Viability Assessment in the Tox21 HCT-116 p53 Agonism Beta-lactamase Assay, Phase 2 (AID 2283591).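 Also: actives lower the ATP signal meaning cytotoxicity.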 Summed up:
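Cytotoxicity readout: CellTiter-Glo ATP luminescence, 30 min at room temperature, after the beta-lactamase read. Cells were HCT116 exposed 16 h at 37C to compounds pin-transferred at 217-fold dilution from DMSO stocks.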

Assay [13] concerns the target Cellular tumor antigen p53 (Homo sapiens) (UniProt P04637). Briefly: TOX21_p53_BLA_p2_ratio: Tox21 HCT-116 p53 Agonism Beta-lactamase Assay, Ratio, Phase 2 (AID 2283592). Summed up:
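An inducible beta-lactamase reporter in HCT116 cells signals p53 pathway activation. After 16 h chemical exposure at 37C, cells load CCF4-AM substrate for 2 h at room temperature; activity is the cleaved/uncleaved emission ratio relative to DMSO.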

The nature of assay [14]: TOX21_p53_BLA_p3_viability: Viability Assessment in the Tox21 HCT-116 p53 Agonism Beta-lactamase Assay, Phase 3 (AID 2283593).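 Also: cells exposed to compound for 16 h before reading.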 Summed up:
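Cellular ATP was quantified by CellTiter-Glo luminescence, read after 30 min at room temperature. Beforehand, HCT116 cells (4000/well) received compound 5 h post-seeding, 217-fold diluted from DMSO, then incubated 16 h at 37C.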

Assay [15] addresses Cellular tumor antigen p53 (Homo sapiens) (UniProt P04637). Briefly: TOX21_p53_BLA_p3_ratio: Tox21 HCT-116 p53 Agonism Beta-lactamase Assay, Ratio, Phase 3 (AID 2283596). Summed up:
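HCT116 p53-bla cells (4000/well) given compound in DMSO (217-fold dilution) after 5 h, incubated 16 h at 37C. CCF4-AM substrate 2 h at room temperature; 460/530 nm emission ratio, gain fitted against DMSO.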

Assay [16] is described as follows: TOX21_p53_BLA_p4_viability: Viability Assessment in the Tox21 HCT-116 p53 Agonism Beta-lactamase Assay, Phase 4 (AID 2283597).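 Also: hits lower the luminescence signal meaning cytotoxicity.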 Summed up: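 Compound exposure of HCT116 cells lasts 16 h at 37C, 5% CO2, with DMSO stocks diluted 217-fold. Cellular ATP is then quantified by CellTiter-Glo luminescence after 30 min at room temperature.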
Assay [17] deals with Cellular tumor antigen p53 (Homo sapiens) (UniProt P04637). As to the kind of experiment: TOX21_p53_BLA_p5_ratio: Tox21 HCT-116 p53 Agonism Beta-lactamase Assay, Ratio, Phase 5 (AID 2283599). Summed up: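 Beta-lactamase reporter ratio (blue 460 nm over green 530 nm, 405 nm excitation) after 2 h CCF4-AM loading, in HCT-116 cells exposed 16 h at 37 C to compounds pinned at 217-fold dilution. Increases relative to DMSO baseline scored.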
Sequence of Cellular tumor antigen p53 (Homo sapiens) (P04637 whole entry, looked up): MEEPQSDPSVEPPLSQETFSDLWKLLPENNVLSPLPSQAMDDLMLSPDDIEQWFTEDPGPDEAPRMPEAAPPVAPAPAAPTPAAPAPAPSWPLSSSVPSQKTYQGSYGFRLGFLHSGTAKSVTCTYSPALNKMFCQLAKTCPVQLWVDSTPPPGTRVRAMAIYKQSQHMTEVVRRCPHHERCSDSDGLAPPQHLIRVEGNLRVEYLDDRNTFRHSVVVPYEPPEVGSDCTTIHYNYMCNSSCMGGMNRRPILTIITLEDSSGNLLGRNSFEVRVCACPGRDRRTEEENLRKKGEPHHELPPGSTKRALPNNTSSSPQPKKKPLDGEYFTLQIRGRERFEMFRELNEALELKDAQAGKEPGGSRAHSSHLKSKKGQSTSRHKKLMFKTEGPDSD

Assay [18] is described as follows: TOX21_p53_BLA_p5_viability: Viability Assessment in the Tox21 HCT-116 p53 Agonism Beta-lactamase Assay, Phase 5 (AID 2283600). Summed up: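 Counter-readout for cytotoxicity: ATP-dependent luminescence from CellTiter-Glo, read in the beta-lactamase wells after 30 min at RT, following a 16 h compound exposure at 37C.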
For assay [19], the target named is Cellular tumor antigen p53 (Homo sapiens) (UniProt P04637). Briefly: TOX21_p53_BLA_p4_ratio: Tox21 HCT-116 p53 Agonism Beta-lactamase Assay, Ratio, Phase 4 (AID 2283601). Summed up: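 Signal is the blue/green (460nm/530nm) ratio of cleaved versus uncleaved CCF4-AM substrate, read after 2 h substrate loading. Cells were HCT116 carrying the p53-responsive beta-lactamase reporter, dosed 16 h at 37C, 5% CO2; CellTiter-Glo measured in parallel.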

Inconclusive results are not listed. Where a structure was tested more than once in an assay, its records may differ in their call. Calls of active or inactive are those of the source. The calls were made as follows, unless noted: active = hit-call score of the fitted dose curve at least 0.9, where 1 is the maximum; inconclusive = response in the unintended direction; inactive = score below 0.9.

Regarding `c1ccc2c(c1)-c1cccc3c1c-2cc1ccccc13`, the figures for the concentration at half-maximal activity (AC50) in [1] and in assay [4] were 27.7 µM (active) and 12.7 µM (active), respectively. Further, the compound was classed as inactive in [2], in assay [3], in [5], in assay [6], in assay [7] and in assay [8]. In addition, the compound was classed as inactive in [9] and in assay [10].
For `COS(C)(=O)=O`, the result in [1], in assay [2], in assay [3], in assay [4], in assay [5] and in assay [7] was inactive. Also, the call in assay [8], in [11], in assay [9] and in assay [10] was inactive.
For `S=P(N1CC1)(N1CC1)N1CC1`, the call in assay [6], in [12], in [13], in assay [14], in assay [15] and in assay [16] was inactive. Besides, the result in assay [17], in assay [18] and in assay [19] was inactive. In addition, in assay [15], the AC50 was 48.8 µM (active).
Consider `OCc1c[nH]c2ccccc12`, for which the call in [6], in assay [12], in [14], in assay [15], in assay [16] and in assay [17] was inactive. Besides, the compound was called inactive in [18]. Further, the AC50 in assay [13] is 86.5 µM (active); in [19] it was 78.9 µM (active).
Take `COCc1nnc(-c2ccc[n+]([O-])c2)n1-c1c(Cl)c(Cl)cc2[nH]c(=O)c(=O)[nH]c12`: the result in [1], in [2], in assay [3], in assay [4], in assay [5] and in [7] was inactive. The compound was classed as inactive in assay [8], in assay [9] and in assay [10].
For `OCc1ccccc1`, the compound was classed as inactive in [1], in [2], in assay [3], in assay [4], in assay [5] and in [7]. In addition, the outcome in assay [8], in [11], in [9] and in [10] was inactive.
As to `Cc1nccn1-c1ccc(Sc2cccc(C3(C(N)=O)CCOCC3)c2)cc1`, the AC50 in assay [1] is 10.8 µM (active); in [2] it was 23 µM (active); in [3] it was 19.1 µM (active); in assay [4] it was 7.33 µM (active); in assay [5] it was 20.3 µM (active). Moreover, the compound was called inactive in [7], in [8], in assay [9] and in assay [10].
As for `NC(=O)N1c2ccccc2C=Cc2ccccc21`, the result in assay [1], in [3], in [4], in assay [5], in [6] and in assay [7] was inactive. Moreover, the outcome in [8], in assay [11], in assay [9] and in [10] was inactive. For the same compound, the concentration at half-maximal activity (AC50) in assay [2] is 21.6 µM (active).
Regarding `OC[C@H]1O[C@@H]2O[C@H]3[C@H](O)[C@@H](O)[C@@H](O[C@H]4[C@H](O)[C@@H](O)[C@@H](O[C@H]5[C@H](O)[C@@H](O)[C@@H](O[C@H]6[C@H](O)[C@@H](O)[C@@H](O[C@H]7[C@H](O)[C@@H](O)[C@@H](O[C@H]1[C@H](O)[C@H]2O)O[C@@H]7CO)O[C@@H]6CO)O[C@@H]5CO)O[C@@H]4CO)O[C@@H]3CO`, the compound was classed as inactive in assay [1], in assay [2], in assay [3], in assay [4], in assay [5] and in assay [6]. Further, the compound was called inactive in assay [7], in assay [8], in assay [11], in assay [9] and in [10].
